Screening results as filed in PubChem.
An excerpt weighted towards active compounds, which were near 3.9% of everything screened.
D1 potentiator = Potentiators of Human D1 Dopamine Receptor: qHTS. D(1A) dopamine receptor (Homo sapiens), P21728. HEK293 TREx D1 cells, calcium flux, dopamine EC20 potentiation. potentiation, % at 10 µM. 360,000 compounds, 0.036% hits; in the data active = potentiation above about 30%; note: 0% is about no effect
Target sequence (P21728 whole entry, looked up): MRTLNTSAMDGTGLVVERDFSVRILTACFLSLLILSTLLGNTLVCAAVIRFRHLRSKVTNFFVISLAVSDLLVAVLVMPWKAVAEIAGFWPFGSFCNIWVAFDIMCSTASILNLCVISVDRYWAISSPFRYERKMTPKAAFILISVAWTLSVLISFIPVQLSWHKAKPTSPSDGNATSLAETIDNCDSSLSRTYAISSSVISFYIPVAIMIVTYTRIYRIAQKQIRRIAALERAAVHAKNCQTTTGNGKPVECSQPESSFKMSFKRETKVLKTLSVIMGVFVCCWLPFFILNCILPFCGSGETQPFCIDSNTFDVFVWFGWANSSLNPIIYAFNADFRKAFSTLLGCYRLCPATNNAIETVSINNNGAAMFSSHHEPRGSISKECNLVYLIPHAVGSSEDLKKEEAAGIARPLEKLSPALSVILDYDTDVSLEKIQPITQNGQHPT
GALK inhibitor = qHTS Assay for Inhibitors of Human Galactokinase (GALK) | Potency, µM (highest dose often 57.5 µM), for inactives: at the top dose activity change, negative = inhibition, most hits filed as inhibitors | 270,000 compounds, 0.007% hits | AID 1868, 2009 | Purified GALK, Kinase-Glo residual ATP luminescence | P51570; note: potency is the fitted concentration of half-maximal effect; % is set by controls: 0 for no effect and ±100 for the full control effect
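Galactose (100 uM) and ATP (35 uM) were turned over by 5 nM GALK for 1 h at RT. Kinase-Glo Plus then converted the remaining ATP into a luminescent signal.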
Eya2 inh = qHTS Assay for Inhibitors of the Phosphatase Activity of Eya2. recombinant Eya2, OMFP fluorescence dephosphorylation (OMFP is methylfluorescein phosphate). Protein phosphatase EYA2 (Homo sapiens), O00167. 330,000 compounds, 0.006% hits. AID 488837, 2010. Potency, µM (highest dose often 76.9 µM), for the others: top-dose activity, negative = inhibition, usual class: inhibitors; note: potency is the fitted concentration of half-maximal effect; % is set by controls: 0 for no effect and ±100 for the full control effect
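Eya2 protein (added as 0.2 uM solution) was preincubated with compound for 10 min at ambient temperature in 50 mM HEPES pH 7.5, 50 mM NaCl, 5 uM MgCl2, 0.05% BSA, 1 mM DTT. OMFP (added at 50 uM) then reacted 10 min; fluorescence read at 485/525 nm.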
D1 antag = Antagonist of Human D 1 Dopamine Receptor: qHTS; D(1A) dopamine receptor (Homo sapiens), P21728; HEK293 TREx D1 cells, calcium flux, dopamine EC80; hits give low values; activity change, negative = inhibition, % at 10 µM; 360,000 compounds, 3.2% hits; AID 504652, 2011; in the data active = activity change below about -30%; note: % is set by controls: 0 for no effect and ±100 for the full control effect
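Cells carrying a force-coupled, tetracycline-inducible human D1 receptor report calcium flux. Each well gets a 10 s baseline, compound with 180 s monitoring, then an EC80 dopamine stimulus with a second 180 s kinetic read.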
USP2a block = qHTS Assay for Inhibitors of Ubiquitin-specific Protease USP2a Using CHOP2 as the Reporter | Ubiquitin carboxyl-terminal hydrolase 2 (Homo sapiens), O75604 | USP2 core, Ub-CHOP2 coupled fluorogenic reporter, 485/531 | Potency, µM (highest dose often 38.3 µM), inactives show top-dose activity change, negative = inhibition, hits mostly inhibitors | 330,000 compounds, 0.01% hits | AID 463254, 2010;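 note: potency is the fitted concentration of half-maximal effect; plate controls were DMSO wells for no effect and full inhibition by NEM control for full effect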
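Cell-free coupled assay: 10nM USP2 core preincubated 30min RT with compound in Tris-HCl pH 8.0/CaCl2/CHAPS buffer, then 25nM Ub-CHOP2 and 25nM reporter substrate; fluorescence (Ex 485/Em 531) read after 60min RT, normalized to NEM inhibition, concentration-response curves fitted.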
D1 agonist = Allosteric Agonists of the Human D1 Dopamine Receptor: qHTS; 360,000 compounds, 1% hits; HEK293 T-REx D1 cells, calcium flux, agonist mode; activation, % at 2 µM; D(1A) dopamine receptor (Homo sapiens), P21728; in the data active = activation above about 30%; note: 0% is about no effect
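Agonism was scored from calcium flux recorded over 180 s (1 read/s) after pintool compound addition, following a 10-cycle baseline. Cells were inducible force-coupled HEK293 TREx D1, plated overnight at 30 C and loaded with no-wash calcium dye.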
* marks the source's active call; other numbers are inactive results; ? = inconclusive; / = no result given; ! = a repeat was not active; [ ] = another dose, or the depositor's remark. Unless noted, calls come from the whole dose curve; as a rule, active = well fitted inhibition curve with a large enough effect; inconclusive = small, poorly fitted or top-dose-only effect, or effect the other way; inactive = flat fitted curve, though single readings scatter.

SMILES	D1 potentiator	GALK inhibitor	Eya2 inh	D1 antag	USP2a block	D1 agonist
COc1ccc(CNCCC(c2ccc(OC(C)C)cc2)c2ccccc2OC)cc1 (configuration not stated)	-3.9	3.9%	-7.9%	5.4	1.1%	34.9*
O=C(c1ccc(COc2ccccc2Br)cc1)N1CCCCCC1	-10.4	-1.8%	-11.4%	-36.7*	-13.7%	18.3
CCOc1ccccc1NS(=O)(=O)c1ccc(-c2cnc(C3CC3)o2)cc1	-1.6	-0.3%	-2.5%	-37.7*!	-7.9%	17.7
CCN(Cc1ccccc1)S(=O)(=O)c1ccc(C(=O)N(CCCN(C)C)c2nc3cc4c(cc3s2)OCCO4)cc1	-3.8	/	-6.5%	-41.5*	1.0%	3.4
COc1ccc(OC)c(NS(=O)(=O)c2ccc(Br)s2)c1	-2.2	0.2%	8.9%	9.6	2.5%	3.1
Cc1c(NC(=O)c2cc(=O)c3cc(Cl)ccc3o2)c(=O)n(-c2ccccc2)n1C	-0.3	/	/	-10.2	/	-2.4
O=C(CNC(=O)c1ccc(F)cc1)N/N=C/c1cc(Br)ccc1OC(=O)/C=C/c1ccco1	-14.8	4.5%	5.1%	-45.2*	-0.2%	4.4
COc1ccc(NC(=O)c2ccc(-c3nc(CSc4ccccc4)c(C)o3)cc2)c(OC)c1	-3.5	/	/	-9.7	/	4.0
Cc1cccc(-n2c(=O)c3c(c4cc(C)ccc4n3C)n(CC(=O)NCC3CCCO3)c2=O)c1 (configuration not stated)	-2.7	/	/	11.0	/	-1.9
O=C(c1cc(F)ccc1F)C1CCCN(C(=O)CSc2ccccn2)C1 (configuration not stated)	2.6	8.8%	-7.1%	-39.9*	0.0%	0.3
Cc1c(C(=O)Nc2ccccc2Cl)sc2ncnc(N(C)C3CCCCC3)c12	-0.7	/	/	-12.9	/	5.4
CN1CCN(CCC(=O)N2c3ccccc3Sc3ccc(C(F)(F)F)cc32)CC1	-7.0	-0.4%	-7.1%	-4.2	2.7%	11.7
CC(=O)c1cc(-c2ccccc2)n(CC(=O)NC2CCCCCC2)c1C	-4.2	/	/	0.2	/	-0.9
Cn1cc(CN(C(=O)Nc2ccccc2)C2CCCCC2)c2ccccc21	0.1	/	/	9.7	/	-1.2
COc1cccc(N2CCN(C(=S)Nc3ccccc3)CC2)c1	-3.7	-5.7%	-4.8%	-13.3	0.0%	13.4
CCOc1ccc(S(=O)(=O)NCC(c2ccco2)S(=O)(=O)c2ccc(F)cc2)cc1 (configuration not stated)	-1.3	/	/	/	/	0.3
COc1ccc(C(CCN2CCN(c3ccccc3)CC2)c2c(OC)cc(OC)c3c(-c4ccccc4)cc(=O)oc23)cc1 (configuration not stated)	-9.1	0.4%	-7.0%	-41.6*	2.8%	3.9
CCCCCCn1c(SCC(=O)OC)nc2c1c(=O)[nH]c(=O)n2C	36.8*	0.8%	6.7%	-1.1	1.4%	0.3
CN1C(=O)Cc2cc(S(=O)(=O)CCC(=O)Nc3ccccc3)ccc21	-2.1	/	/	-23.8	/	1.6
O=C(Nc1nnc(S(=O)(=O)N2CCCCCC2)s1)c1ccccc1Cl	-6.7	/	6.7%	-40.7*!	0.2%	8.0
CC(Sc1nc2ccccc2s1)C(=O)c1c(N)n(C)c(=O)n(C)c1=O (configuration not stated)	-1.1	12.5%	9.0%	-42.4*	-1.6%	8.6
COC(=O)c1cc(F)c(S(=O)(=O)N2CCN(S(=O)(=O)c3ccc4c(c3)OCCO4)CC2)cc1F	2.3	/	/	-16.4	/	0.1
CCC(=O)NC(c1ccc(C)s1)c1cc(Cl)c2cccnc2c1O (configuration not stated)	-7.4	/	/	-57.8*	/	9.7
Cc1ccc(-c2nc3scc(CCNS(=O)(=O)c4c(C)noc4C)n3n2)cc1	-1.9	/	/	/	/	32.2*
CNc1snc(C)c1C(=O)OC(C)C(=O)Nc1ccccc1 (configuration not stated)	-5.7	/	7.4%	-32.0*	2.1%	8.8
SMILES	D1 potentiator	GALK inhibitor	Eya2 inh	D1 antag	USP2a block	D1 agonist
COC(=O)c1cc(Nc2cc(C)c3c(O)cccc3n2)cc(C(=O)OC)c1	-5.9	/	-21.7%	-25.7	-0.1%	7.8
O=C(NNc1ccccc1[N+](=O)[O-])Nc1ccc(Cl)c(Cl)c1	3.5	-0.5%	-11.2%	-27.4	-0.5%	14.0
COCc1cc(C)nc(SCC(=O)N2CCC(C)CC2)c1C#N	-0.3	-3.3%	3.2%	-56.8*	-5.6%	5.8
CCOC(=O)c1cccc(NS(=O)(=O)c2cc3c(cc2C)NC(=O)CO3)c1	-4.0	/	/	-46.4*	/	1.4
CCOCCn1c(SCc2ccc(F)cc2)nc2c1c(=O)[nH]c(=O)n2C	-1.6	0.6%	-7.3%	1.6	-9.1%	0.3
CCOC(=O)c1c(C)oc2c1c(C=NCCO)c(O)c1ccccc12	-4.5	-4.4%	-3.6%	-40.6*	-1.4%	4.3
CCN(CC)C(=O)C1CCCc2c1[nH]c1ccc(Cl)cc21 (configuration not stated)	4.3	0.4%	-22.4%	-11.5	0.3%	-0.4
C/C(=N\NC(=O)c1c(Cl)c(C)nn1C)c1ccc(NC(=O)COc2ccc(Cl)cc2C)cc1	-16.4	/	0.1%	-40.6*	0.4%	0.5
COc1cccc(-c2noc(COc3ccc(C(C)(C)C)cc3)n2)c1	0.7	/	/	-12.7	/	27.6
Cc1ccccc1S(=O)(=O)Oc1ccccc1C(=O)Oc1ccccc1	-8.2	/	-1.6%	-30.8*	-0.3%	8.5
CC(=O)Nc1ccc(NC(=O)C2CCN(c3c(NC(C)=O)c(C)nn3-c3ccccc3)CC2)cc1	-0.7	/	/	-35.7*	/	3.1
Cc1cc(NC(=O)c2cc(CC(C)C)on2)no1	3.9	2.3%	0.8%	12.4	2.4%	-1.6
CCc1ccc(NC(=S)N2CCN(c3cccc(OC)c3)CC2)cc1	-5.2	-7.2%	4.1%	-31.3*	1.1%	9.0
COC(=O)c1ccc(NC(=O)CCc2c(C)nc3c(c(C)nn3C(C)(C)C)c2C)cc1	-3.0	/	/	-2.7	/	12.4
COc1ccc(CNC2CCCc3ccccc32)cc1OC (configuration not stated)	-8.2	0.6%	-6.1%	9.0	-3.2%	8.6
O=C(Nc1ccc(N2CCOCC2)c(Cl)c1)c1ccco1	-14.0	-1.7%	-13.8%	-33.7*	-0.4%	3.0
COc1ccc(N(Cc2cccs2)C(=O)Nc2cccc(Cl)c2)cc1	-1.4	/	/	-3.4	/	11.9
Cc1ccc(C)c(Nc2nnc(-c3ccc(C)c(S(=O)(=O)NCC4CCCO4)c3)c3ccccc23)c1 (configuration not stated)	0.1	/	/	-38.6*	/	2.1
Cn1nc(-c2ccccc2)c2nc3ccccc3nc21	3.6	3.5%	11.2%	5.1	-0.4%	94.4*
COC(=O)C1CCN(S(=O)(=O)c2cc3c4c(c2)CC(=O)N4CCC3)CC1	-2.0	/	/	/	/	-0.6
